Results as given in PMC4336329 (PLoS ONE, 2015).
In all, about 310,000 compounds went through this assay and about 14,000 (4.5%) showed an effect of 50% or more. The effect is printed as a negative number. The full list was thinned out, with strong results kept by preference.

Target: human ether-à-go-go-related gene (hERG) potassium channel (human, UniProt Q12809)
Test: primary screen, population patch clamp on CHO cells stably expressing hERG; higher = less effect of the substance
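Further: peak tail current of the secondary pulse compared with the same well before compound.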

Chain of human ether-à-go-go-related gene (hERG) potassium channel (Q12809 whole entry, looked up): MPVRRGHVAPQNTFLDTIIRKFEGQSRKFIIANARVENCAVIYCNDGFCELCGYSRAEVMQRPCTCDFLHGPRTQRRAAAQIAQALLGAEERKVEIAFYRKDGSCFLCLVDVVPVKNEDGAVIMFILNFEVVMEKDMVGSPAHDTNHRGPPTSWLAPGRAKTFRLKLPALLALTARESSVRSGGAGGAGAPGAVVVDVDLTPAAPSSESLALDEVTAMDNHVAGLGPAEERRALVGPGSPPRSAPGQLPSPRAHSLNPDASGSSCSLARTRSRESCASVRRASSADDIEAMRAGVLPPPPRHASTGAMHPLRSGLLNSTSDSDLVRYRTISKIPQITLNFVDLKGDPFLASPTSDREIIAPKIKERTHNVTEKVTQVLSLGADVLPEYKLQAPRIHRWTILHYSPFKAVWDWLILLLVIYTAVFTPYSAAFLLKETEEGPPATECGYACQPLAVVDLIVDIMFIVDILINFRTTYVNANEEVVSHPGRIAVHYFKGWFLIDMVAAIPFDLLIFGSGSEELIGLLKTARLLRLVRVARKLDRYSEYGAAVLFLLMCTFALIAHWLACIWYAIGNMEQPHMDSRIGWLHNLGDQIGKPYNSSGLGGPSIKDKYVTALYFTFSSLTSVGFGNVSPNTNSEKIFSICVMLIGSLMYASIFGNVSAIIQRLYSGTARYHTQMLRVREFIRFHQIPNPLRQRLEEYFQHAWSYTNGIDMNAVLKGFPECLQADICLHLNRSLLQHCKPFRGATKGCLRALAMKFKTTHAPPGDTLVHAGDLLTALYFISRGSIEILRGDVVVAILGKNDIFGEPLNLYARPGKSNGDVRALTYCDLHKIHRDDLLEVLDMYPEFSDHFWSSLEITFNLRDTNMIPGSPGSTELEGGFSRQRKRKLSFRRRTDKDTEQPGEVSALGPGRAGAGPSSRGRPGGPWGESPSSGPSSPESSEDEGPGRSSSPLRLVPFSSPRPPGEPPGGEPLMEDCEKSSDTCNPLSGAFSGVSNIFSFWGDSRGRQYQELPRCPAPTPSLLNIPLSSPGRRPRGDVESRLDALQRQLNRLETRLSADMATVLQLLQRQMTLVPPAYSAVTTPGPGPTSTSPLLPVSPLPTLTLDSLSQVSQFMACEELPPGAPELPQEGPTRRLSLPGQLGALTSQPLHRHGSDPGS

Row | SMILES | hERG current change (%, negative = inhibition) at 10uM
1 | O=C(Nc1cccc(F)c1)NC1CCN(Cc2ccccc2)CC1 | -56.4%
2 | CCOc1cc(CNCc2ccccn2)cc(Cl)c1OCC.Cl | -0.796%
3 | CCC(=O)N1CCc2cc(S(=O)(=O)CCC(=O)NCc3ccc4c(c3)OCO4)ccc21 | 0.659%
4 | CSc1nc(-c2ccccc2)c(C#N)c(=O)[nH]1 | -5.88%
5 | COCCn1c(C(C)C)nc2ccccc21 | 4.45%
6 | CN1C2CCC1CC(N(CCc1ccccc1)C(=O)c1ccc(Cl)cc1)C2.Cl (centres unmarked) | -83.2%
7 | COc1ccc(NC(=O)CCNS(=O)(=O)c2cc(Br)cnc2N)c(OC)c1 | 8.51%
8 | COc1ccc(S(=O)(=O)N2CCCC2CNC(=O)C(=O)NCc2ccc(C)cc2)cc1 (centres unmarked) | -29.6%
9 | CC(=O)Nc1ccc(S(=O)(=O)Nc2ccc3c(c2)OCO3)cc1 | 17.2%
10 | NS(=O)(=O)c1ccc(NC(=O)CN2CCCN(S(=O)(=O)c3ccc(F)cc3)CC2)cc1 | -17.9%
11 | CCOC(=O)C1CN(S(=O)(=O)c2ccc(OC)cc2)c2cc(S(=O)(=O)CC)ccc2O1 (centres unmarked) | -52%
12 | CCC1=Nc2cc(C(=O)NCCN3CCCC3)ccc2Sc2ccc(C)cc21 | -29%
13 | CCC/C(=N\NC(=O)c1cccc(C)c1)c1ccccc1 | 2.17%
14 | [N-]=C=C1C(=S)NC(=O)[C@H]([n+]2ccccc2)[C@H]1c1ccc(Cl)cc1 | 15.9%
15 | O=C(NCCOc1ccc(Cl)cc1)C1CC(=O)N(c2ccc(F)cc2)C1 (centres unmarked) | -69.4%
16 | O=C(CCC1COc2ccccc2O1)N1CCCC1 (centres unmarked) | -3.13%
17 | Cc1c(C)c2ccc(OC(C)C(=O)NCCCn3ccnc3)c(C)c2oc1=O (centres unmarked) | -6.05%
18 | CCOC(=O)Cc1nnc(NC(=O)CSc2ncc(-c3ccccc3)nn2)s1 | -58.7%
19 | Cl.Clc1ccc(CN2C3=NCCCN3c3ccccc32)cc1 | -75.1%
20 | Cc1ccc(C(=O)NNC(=O)/C=C\C(=O)O)cc1 | 6.41%
21 | CCCCc1ncc(CN2CCC(n3nccc3NC(=O)c3ccccc3Cl)CC2)[nH]1 | -40.3%

Row | SMILES | hERG current change (%, negative = inhibition) at 10uM
22 | COc1ccc(NC(=S)N2CCN(C/C=C/c3ccccc3)CC2)c(OC)c1 | -64.2%
23 | CCn1c(CO)nc2c1c(=O)[nH]c(=O)n2Cc1ccccc1 | 17.7%
24 | COc1ccc(OC)c(NC(=O)N2CCCC(C(=O)c3ccccc3OC)C2)c1 (centres unmarked) | 5.87%
25 | O=C(COC(=O)c1ccc(S(=O)(=O)N2CCCC2)cc1)Nc1ccc(F)cc1F | 9.22%
26 | CCOC(=O)c1ccc(Nc2cc(C)nc3nc(C)nn23)cc1 | -53%
27 | COc1ccc(C(=O)O)cc1S(=O)(=O)NC(C)C12CC3CC(CC(C3)C1)C2 (centres unmarked) | 1.27%
28 | Cc1ccc(NC(=O)C2(c3ccccc3)CCOCC2)c([N+](=O)[O-])c1 | -22.5%
29 | CCOC(=O)N1CCC(NC(=O)C2CCCN(C(=O)N3CCOc4ccccc43)C2)CC1 (centres unmarked) | 3.21%
30 | Cc1ccc(-c2noc(CCC(=O)NCC3CCN(Cc4cccc(C)c4)CC3)n2)cc1 | -63.8%
31 | COc1ccc(-c2nc(C#N)c(NCCCN3CCOCC3)o2)cc1 | -13%
32 | COc1ccc(OCCCC(=O)NNC(=O)CCN2CCN(c3ccccc3)CC2)cc1 | 7.89%
33 | CNC(=O)c1c(NC(=O)c2ccc(S(=O)(=O)N3CCCC3)cc2)sc2c1CCN(C(C)C)C2 | 2.7%
34 | C[C@H]1CN=C(N(C)C)N1CC1CCCCC1 | 7.73%
35 | CCC1CCCCN1CCCNC(=O)C1CCCN(c2nn3c(=O)cc(C)nc3s2)C1 (centres unmarked) | 12.2%
36 | Cc1ccc(C(=O)N/C(=C\c2ccc(-c3cccc([N+](=O)[O-])c3)o2)C(=O)NC(C)(C)C)cc1 | 1.94%
37 | O=C(NCc1ccc2c(c1)OCO2)c1ccc2c(c1)C(=O)N(CC1CCCO1)C2=O (centres unmarked) | 2.28%
38 | COc1cc(NC(=O)CCN2CCN(c3ccccc3F)CC2)cc(OC)c1 | -56.6%
39 | c1ccc(CN2CCN(c3nc4ccccc4c4ccccc34)CC2)cc1 | -3.19%
40 | CC[C@H](C)[C@H](NC(N)=O)C(=O)NCCc1ccc(OC)c(OC)c1 | 20.1%
41 | Cc1ccc2oc(C(=O)N(C)Cc3ccon3)c(C)c2c1 | 4.23%
42 | CC1CCCN(CC(O)COc2ccc(-c3ccccc3)cc2)C1 (centres unmarked) | -73.4%

Row | SMILES | hERG current change (%, negative = inhibition) at 10uM
43 | O=C(NCc1cccc(Cl)c1)C1=CC=CN2CCS(=O)(=O)N=C12 | -5.54%
44 | Cc1ccc(NC(=O)c2sc3nc4c(c(-c5ccco5)c3c2N)CCC4)cc1 | 11.6%
45 | CCCCn1c(=O)c(C(=O)OCC)c(O)c2ccccc21 | 2.18%
46 | CC(C)(C)NC(=O)c1ccc(COCC(F)(F)F)o1 | -4.16%
47 | COC(=O)C1=C(C)N(Cc2ccccc2)C(=NCCc2ccccn2)N[C@H]1c1cccc(F)c1 | -60.4%
48 | CSc1ccc(S(=O)(=O)NCc2ccccc2)cc1 | 13.1%
49 | O=C(Nn1cc(C(=O)N2CCN(c3ccccc3F)CC2)c2ccccc2c1=O)c1cnccn1 | 2.84%
50 | O=C(NC1CCCC1)C(c1ccncc1)N(Cc1ccccc1)C(=O)Cc1cccs1 (centres unmarked) | -14.1%
51 | CCOc1ccc(S(=O)(=O)Nc2cccc(OC)c2)cc1 | -25%
52 | O=C(NCCCn1ccnc1)c1ccc(Cl)cc1 | -2.72%
53 | Cc1cc(NC(=O)c2ccc(Cl)cc2)cc(C)c1OCC(=O)N1CCOCC1 | -52.4%
54 | O=C(CCN1C(=O)c2ccccc2C1=O)N1CCN(C(=O)c2ccccc2)CC1 | 0.00878%
55 | OCCN(Cc1ccccc1)Cc1ccc(Cl)cc1 | -73%
56 | CCN1CCN(Cc2cccnc2)CC1 | 17.1%
57 | CC(C)C1=C2OC(N)=C(C#N)C(C#N)=C2C(C)CC1 (centres unmarked) | 9.98%
58 | CC(=O)c1ccc(OCC(=O)N(C)CC(=O)Nc2ccc(N3CCOCC3)cc2)cc1 | 9.61%
59 | CCCC(OC(=O)CC1Sc2ccccc2NC1=O)C(=O)NCc1ccco1 (centres unmarked) | -13.8%
60 | Clc1ccccc1OCCN1CCC(Cc2ccccc2)CC1.O=C(O)C(=O)O | -73.4%
61 | Nc1c([N+](=O)[O-])c(=O)oc2ccccc12 | 19.1%
62 | O=CN1CCN(C(C(=O)NC2CCCCC2)c2ccc(Cl)cc2)CC1 (centres unmarked) | -15%
63 | O=C(CN1CCN(S(=O)(=O)c2ccc(Br)cc2)CC1)N/N=C/c1ccco1 | -56.9%

Row | SMILES | hERG current change (%, negative = inhibition) at 10uM
64 | O=C(c1ccc(Cl)c([N+](=O)[O-])c1)N1CCN(S(=O)(=O)c2ccc(Cl)cc2)CC1 | -11.3%
65 | CCOc1ccc(C(=O)Nc2ccc(CN3CCOCC3)cc2)cc1Br | -46.6%
66 | COc1cc2ccccc2cc1C(=O)N1CCCC(C(F)(F)F)C1 (centres unmarked) | -14.3%
67 | COc1ccc(-c2csc3ncnc(N4CCN(CCO)CC4)c23)cc1 | -1.12%
68 | CCOc1ccccc1N(CC(=O)Nc1ccc(OC)cc1OC)S(=O)(=O)c1ccccc1 | 14.6%
69 | CC(NC(=O)c1ccc(S(=O)(=O)N(C)C)cc1)c1ccccc1 (centres unmarked) | 0.971%
70 | COc1ccc(CNC(=O)c2ccc(NS(=O)(=O)c3ccc4[nH]c(=O)[nH]c4c3)cc2)cc1OC | 13.3%
71 | CC(C)(C)NC(=O)CN1C(=O)/C(=C/c2ccccc2)SC1=S | 10%
72 | CCN(c1ccccc1)S(=O)(=O)c1ccc(C(=O)N(CCCN(C)C)c2nc3c(C)cccc3s2)cc1.Cl | -34.7%
73 | CC(C)NCCOCCSc1ccc(Cl)cc1.O=C(O)C(=O)O | -30.2%
74 | COc1ccccc1CNC(=O)CS(=O)Cc1nc(-c2ccc(OC)c(OC)c2)oc1C (centres unmarked) | -6.47%
75 | Cc1ccc(C)c(N2CCN(CC(=O)Nc3ccc([N+](=O)[O-])cc3C(=O)Nc3ccccc3F)CC2)c1 | -18%
76 | Cl.O=C(CCN1CCOCC1)c1ccc(Br)cc1 | 25.2%
77 | O=C(CCN1CCOCC1)Nc1ccc(Br)cc1C(=O)c1ccccc1 | -19.6%
78 | CCN(CC(=O)Nc1ccc2c(c1)OCCO2)C(=O)CC(NC(C)=O)c1ccccc1 (centres unmarked) | 18.7%
79 | Cc1cccc(N2CCN(Cc3nc(-c4ccc(F)cc4F)oc3C)CC2)n1 | -41.3%
80 | O=C(OCc1ccccc1F)c1cc([N+](=O)[O-])ccc1N1CCOCC1 | -47.9%
81 | COc1ccc(C(=O)NCC(=O)NCC(=O)OCc2ccc(Cl)cc2)cc1 | -6.07%
82 | O=C(C1CCCC1)N1CCN(S(=O)(=O)c2ccc(F)cc2)CC1 | 15.9%
83 | CCCc1cc(N2CCCC(C(=O)Nc3c(OC)cccc3OC)C2)n2ncnc2n1 (centres unmarked) | -10.7%
